Reference: PMC7862700, “An all-to-all approach to the identification of sequence-specific readers for epigenetic DNA modifications on cytosine”

What was measured:
Test in all cases: DAPPL (digital affinity profiling via proximity ligation, sequencing); 10 mM Tris-HCl pH 7.5, 50 mM NaCl, 1 mM DTT, 4% glycerol, room temperature, 30 min; GST-TFs on glutathione beads, 16-mer random dsDNA library, 0.1% formaldehyde crosslink after washing; high values mean tight binding
FEV = molecular target: T1, FEV (Homo sapiens, UniProt Q99581 1-238); details: protein: recombinant; tags: N-terminal GST; dsDNA, one strand shown
T1 sequence: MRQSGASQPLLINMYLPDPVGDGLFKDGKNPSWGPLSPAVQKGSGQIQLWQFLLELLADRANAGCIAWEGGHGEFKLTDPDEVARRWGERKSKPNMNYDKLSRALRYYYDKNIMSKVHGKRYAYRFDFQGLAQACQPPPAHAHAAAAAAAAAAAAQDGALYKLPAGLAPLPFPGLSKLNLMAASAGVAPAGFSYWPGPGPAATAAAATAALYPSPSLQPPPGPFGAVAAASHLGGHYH
How it was run: (§1)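 Pools were built from human transcription factors expressed in yeast as GST fusions, captured on glutathione beads and DNA-barcoded, along with a tag-only sample. Incubation with 200 nmole of a 16-mer random double-stranded DNA library lasted 30 min at room temperature in Tris/NaCl/DTT/glycerol buffer, and was followed by washing, 0.1% formaldehyde crosslinking, proximity ligation, PCR amplification and Illumina NextSeq500 sequencing. Binding signal is the quotient of each hexamer's read frequency for a factor and its frequency for the tag-only sample.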

ETV5 = ETV5 (Homo sapiens, UniProt P41161 1-510); details: protein: recombinant; tags: N-terminal GST; dsDNA, one strand shown
How it was run: as §1

HSF1 = HSF1 (Homo sapiens, UniProt Q00613 1-529); details: protein: recombinant; tags: N-terminal GST; chain copies: 3; dsDNA, one strand shown
How it was run: as §1

SPIC = molecular target: T2, SPIC (Homo sapiens, UniProt Q8N5J4 1-248); details: protein: recombinant; tags: N-terminal GST; dsDNA, one strand shown
T2 sequence: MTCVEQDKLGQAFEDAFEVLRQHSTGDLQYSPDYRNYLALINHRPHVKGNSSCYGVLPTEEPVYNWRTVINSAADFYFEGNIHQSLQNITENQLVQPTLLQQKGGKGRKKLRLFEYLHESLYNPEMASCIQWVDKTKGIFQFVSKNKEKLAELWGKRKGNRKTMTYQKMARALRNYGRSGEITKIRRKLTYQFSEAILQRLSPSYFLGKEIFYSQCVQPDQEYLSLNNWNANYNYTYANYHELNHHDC
How it was run: as §1

ELF4 = ELF4 (Homo sapiens, UniProt Q99607 1-663); details: protein: recombinant; tags: N-terminal GST; dsDNA, one strand shown
How it was run: as §1

ELK4 = molecular target: T3, ELK4 (Homo sapiens, UniProt P28324-2 1-405); details: protein: recombinant; tags: N-terminal GST; dsDNA, one strand shown
T3 sequence: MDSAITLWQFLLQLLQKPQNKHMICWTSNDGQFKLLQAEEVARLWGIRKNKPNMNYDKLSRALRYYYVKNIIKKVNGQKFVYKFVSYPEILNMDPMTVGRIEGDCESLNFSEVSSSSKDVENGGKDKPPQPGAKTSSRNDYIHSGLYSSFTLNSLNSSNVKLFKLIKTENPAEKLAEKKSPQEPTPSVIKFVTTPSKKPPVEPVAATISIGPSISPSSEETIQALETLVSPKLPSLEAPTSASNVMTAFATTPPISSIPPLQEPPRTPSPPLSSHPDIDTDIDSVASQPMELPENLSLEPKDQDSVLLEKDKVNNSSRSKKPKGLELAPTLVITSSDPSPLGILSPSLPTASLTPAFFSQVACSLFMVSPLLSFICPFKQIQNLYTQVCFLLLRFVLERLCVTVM
How it was run: as §1

ETV2 = molecular target: T4, ETV2 (Homo sapiens, UniProt O00321 1-342); details: protein: recombinant; tags: N-terminal GST; dsDNA, one strand shown
T4 sequence: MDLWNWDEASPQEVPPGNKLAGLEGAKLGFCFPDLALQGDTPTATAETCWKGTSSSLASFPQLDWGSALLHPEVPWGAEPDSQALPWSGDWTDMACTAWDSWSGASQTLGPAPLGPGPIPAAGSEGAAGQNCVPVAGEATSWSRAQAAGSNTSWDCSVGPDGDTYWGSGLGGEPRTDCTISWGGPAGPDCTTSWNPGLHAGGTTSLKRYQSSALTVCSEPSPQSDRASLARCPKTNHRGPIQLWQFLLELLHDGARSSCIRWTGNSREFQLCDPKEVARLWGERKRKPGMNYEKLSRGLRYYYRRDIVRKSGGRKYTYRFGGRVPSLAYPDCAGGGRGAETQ
How it was run: as §1

ELF3 = molecular target: T5, ELF3 (Homo sapiens, UniProt P78545 1-371); details: protein: recombinant; tags: N-terminal GST; dsDNA, one strand shown
T5 sequence: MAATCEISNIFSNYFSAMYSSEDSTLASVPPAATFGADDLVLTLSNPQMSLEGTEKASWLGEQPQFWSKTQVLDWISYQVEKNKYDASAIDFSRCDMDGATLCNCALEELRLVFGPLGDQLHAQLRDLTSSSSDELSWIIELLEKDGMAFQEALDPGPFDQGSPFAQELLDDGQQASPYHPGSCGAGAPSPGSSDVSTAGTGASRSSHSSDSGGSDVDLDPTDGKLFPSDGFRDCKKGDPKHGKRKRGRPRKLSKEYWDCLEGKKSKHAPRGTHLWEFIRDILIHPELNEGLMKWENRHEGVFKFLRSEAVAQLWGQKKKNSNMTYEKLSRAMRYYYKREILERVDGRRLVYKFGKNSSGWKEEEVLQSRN
How it was run: as §1

CRX = CRX (Homo sapiens, UniProt O43186 1-299); details: protein: recombinant; tags: N-terminal GST; dsDNA, one strand shown
How it was run: as §1

ETV1 = ETV1 (Homo sapiens, UniProt P50549 1-477); details: protein: recombinant; tags: N-terminal GST; dsDNA, one strand shown
How it was run: as §1

ERF = molecular target: T6, ERF (Homo sapiens, UniProt P50548 1-548); details: protein: recombinant; tags: N-terminal GST; dsDNA, one strand shown
T6 sequence: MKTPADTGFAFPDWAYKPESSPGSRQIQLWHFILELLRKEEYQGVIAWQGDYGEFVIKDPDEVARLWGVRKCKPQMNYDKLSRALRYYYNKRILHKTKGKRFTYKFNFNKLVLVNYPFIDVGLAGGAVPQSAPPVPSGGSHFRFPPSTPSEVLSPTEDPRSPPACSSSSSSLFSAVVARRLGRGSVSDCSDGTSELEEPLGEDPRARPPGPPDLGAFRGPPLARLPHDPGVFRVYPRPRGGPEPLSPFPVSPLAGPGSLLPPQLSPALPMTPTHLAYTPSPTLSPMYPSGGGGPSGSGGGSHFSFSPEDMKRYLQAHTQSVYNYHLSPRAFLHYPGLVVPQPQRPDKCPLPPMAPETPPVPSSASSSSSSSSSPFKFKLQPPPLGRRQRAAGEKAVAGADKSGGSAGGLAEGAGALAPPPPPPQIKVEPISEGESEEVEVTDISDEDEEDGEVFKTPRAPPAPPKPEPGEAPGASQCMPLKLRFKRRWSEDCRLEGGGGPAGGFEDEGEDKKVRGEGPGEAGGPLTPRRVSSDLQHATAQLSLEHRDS
How it was run: as §1

ETV3L = molecular target: T7, ETV3L (Homo sapiens, UniProt Q6ZN32 1-361); details: protein: recombinant; tags: N-terminal GST; dsDNA, one strand shown
T7 sequence: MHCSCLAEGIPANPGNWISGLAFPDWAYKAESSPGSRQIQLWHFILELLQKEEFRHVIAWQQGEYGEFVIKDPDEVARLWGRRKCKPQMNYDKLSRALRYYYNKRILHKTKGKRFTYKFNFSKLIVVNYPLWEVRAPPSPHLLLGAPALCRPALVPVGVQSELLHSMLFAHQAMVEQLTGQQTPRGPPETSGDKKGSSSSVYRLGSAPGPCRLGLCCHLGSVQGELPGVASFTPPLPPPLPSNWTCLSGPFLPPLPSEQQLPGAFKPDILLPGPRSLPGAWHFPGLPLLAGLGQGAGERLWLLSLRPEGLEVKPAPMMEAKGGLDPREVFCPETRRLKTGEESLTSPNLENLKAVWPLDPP
How it was run: as §1

ETS2 = molecular target: T8, ETS2 (Homo sapiens, UniProt P15036 1-469); details: protein: recombinant; tags: N-terminal GST; dsDNA, one strand shown
T8 sequence: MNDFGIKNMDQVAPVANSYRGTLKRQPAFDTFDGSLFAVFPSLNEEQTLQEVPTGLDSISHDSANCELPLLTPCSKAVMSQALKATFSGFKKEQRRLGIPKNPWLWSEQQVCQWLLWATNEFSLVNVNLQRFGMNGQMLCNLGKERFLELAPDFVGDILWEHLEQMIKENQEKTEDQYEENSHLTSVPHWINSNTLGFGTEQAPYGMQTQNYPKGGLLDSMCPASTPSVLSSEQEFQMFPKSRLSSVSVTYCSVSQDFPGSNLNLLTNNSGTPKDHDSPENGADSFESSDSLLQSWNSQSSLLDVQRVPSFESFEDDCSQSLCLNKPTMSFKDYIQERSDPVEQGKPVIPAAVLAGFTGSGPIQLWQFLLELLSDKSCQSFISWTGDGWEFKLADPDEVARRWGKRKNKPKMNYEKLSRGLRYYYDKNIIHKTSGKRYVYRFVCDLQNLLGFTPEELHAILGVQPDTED
How it was run: as §1

SPDEF = molecular target: T9, SPDEF (Homo sapiens, UniProt O95238 1-335); details: protein: recombinant; tags: N-terminal GST; dsDNA, one strand shown
T9 sequence: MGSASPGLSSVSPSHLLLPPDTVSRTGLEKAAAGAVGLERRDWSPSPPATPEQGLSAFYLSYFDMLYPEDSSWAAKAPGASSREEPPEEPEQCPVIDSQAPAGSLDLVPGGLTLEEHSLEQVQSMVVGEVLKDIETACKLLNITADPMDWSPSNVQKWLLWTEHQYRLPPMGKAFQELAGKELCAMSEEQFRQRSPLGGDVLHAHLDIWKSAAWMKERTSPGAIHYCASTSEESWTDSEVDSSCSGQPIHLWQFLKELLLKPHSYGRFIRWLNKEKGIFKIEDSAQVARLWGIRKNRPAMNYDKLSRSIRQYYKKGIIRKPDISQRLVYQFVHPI
How it was run: as §1

ETV7 = molecular target: T10, ETV7 (Homo sapiens, UniProt Q9Y603 1-341); details: protein: recombinant; tags: N-terminal GST; dsDNA, one strand shown
T10 sequence: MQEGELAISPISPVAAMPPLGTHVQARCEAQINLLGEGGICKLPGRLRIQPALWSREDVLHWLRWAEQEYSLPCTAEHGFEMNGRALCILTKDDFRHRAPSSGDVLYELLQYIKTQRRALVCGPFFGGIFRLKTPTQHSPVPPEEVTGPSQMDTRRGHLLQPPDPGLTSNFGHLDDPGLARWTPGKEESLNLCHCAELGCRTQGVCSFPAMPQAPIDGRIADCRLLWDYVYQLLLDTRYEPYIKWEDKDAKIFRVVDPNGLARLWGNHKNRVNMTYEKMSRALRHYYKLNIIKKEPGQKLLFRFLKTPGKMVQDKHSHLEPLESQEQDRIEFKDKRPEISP
How it was run: as §1

ELF5 = molecular target: T11, ELF5 (Homo sapiens, UniProt Q9UKW6-2 1-255); details: protein: recombinant; tags: N-terminal GST; dsDNA, one strand shown
T11 sequence: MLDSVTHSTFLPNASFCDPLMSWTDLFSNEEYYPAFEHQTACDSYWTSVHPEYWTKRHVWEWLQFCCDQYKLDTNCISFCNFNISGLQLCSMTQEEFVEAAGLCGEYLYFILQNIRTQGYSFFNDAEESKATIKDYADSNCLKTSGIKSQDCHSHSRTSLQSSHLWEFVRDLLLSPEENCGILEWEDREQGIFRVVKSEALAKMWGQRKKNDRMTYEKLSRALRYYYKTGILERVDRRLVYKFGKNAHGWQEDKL
How it was run: as §1

ETV3 = molecular target: T12, ETV3 (Homo sapiens, UniProt P41162-2 1-143); details: protein: recombinant; tags: N-terminal GST; dsDNA, one strand shown
T12 sequence: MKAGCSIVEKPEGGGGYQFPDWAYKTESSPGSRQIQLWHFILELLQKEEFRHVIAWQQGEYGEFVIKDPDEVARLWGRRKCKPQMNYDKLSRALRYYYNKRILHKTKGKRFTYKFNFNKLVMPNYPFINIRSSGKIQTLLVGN
How it was run: as §1

ETV6 = ETV6 (Homo sapiens, UniProt P41212 1-452); details: protein: recombinant; tags: N-terminal GST; dsDNA, one strand shown
How it was run: as §1

Chain of ETV5 (P41161 whole entry): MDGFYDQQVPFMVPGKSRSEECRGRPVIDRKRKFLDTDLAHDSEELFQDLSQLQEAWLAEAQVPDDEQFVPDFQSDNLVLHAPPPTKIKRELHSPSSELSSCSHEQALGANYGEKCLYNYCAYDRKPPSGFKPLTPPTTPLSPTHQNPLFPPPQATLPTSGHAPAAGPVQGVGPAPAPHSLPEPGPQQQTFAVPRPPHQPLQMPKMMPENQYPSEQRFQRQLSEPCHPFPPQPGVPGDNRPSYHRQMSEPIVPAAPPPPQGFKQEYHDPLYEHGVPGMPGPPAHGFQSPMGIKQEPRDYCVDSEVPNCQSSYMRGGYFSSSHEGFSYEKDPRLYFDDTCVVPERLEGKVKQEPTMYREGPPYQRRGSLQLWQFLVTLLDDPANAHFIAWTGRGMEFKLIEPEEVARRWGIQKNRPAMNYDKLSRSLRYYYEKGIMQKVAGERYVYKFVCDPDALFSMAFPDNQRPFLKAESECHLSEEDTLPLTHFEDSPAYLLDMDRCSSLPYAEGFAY
Chain of ETV1 (P50549 whole entry): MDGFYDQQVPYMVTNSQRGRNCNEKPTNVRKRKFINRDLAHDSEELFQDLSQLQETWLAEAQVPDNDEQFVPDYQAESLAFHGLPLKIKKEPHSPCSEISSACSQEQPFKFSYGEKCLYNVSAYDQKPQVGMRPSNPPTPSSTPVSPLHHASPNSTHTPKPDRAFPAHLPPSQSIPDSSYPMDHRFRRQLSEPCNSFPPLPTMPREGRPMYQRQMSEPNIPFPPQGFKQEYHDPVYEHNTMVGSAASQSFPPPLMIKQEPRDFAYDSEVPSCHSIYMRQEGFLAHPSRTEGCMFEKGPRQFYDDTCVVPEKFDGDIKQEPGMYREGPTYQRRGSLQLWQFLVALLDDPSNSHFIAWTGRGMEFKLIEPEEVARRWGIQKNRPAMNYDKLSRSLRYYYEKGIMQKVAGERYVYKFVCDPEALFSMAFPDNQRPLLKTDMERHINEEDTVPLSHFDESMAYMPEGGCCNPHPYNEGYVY
Chain of ETV6 (P41212 whole entry): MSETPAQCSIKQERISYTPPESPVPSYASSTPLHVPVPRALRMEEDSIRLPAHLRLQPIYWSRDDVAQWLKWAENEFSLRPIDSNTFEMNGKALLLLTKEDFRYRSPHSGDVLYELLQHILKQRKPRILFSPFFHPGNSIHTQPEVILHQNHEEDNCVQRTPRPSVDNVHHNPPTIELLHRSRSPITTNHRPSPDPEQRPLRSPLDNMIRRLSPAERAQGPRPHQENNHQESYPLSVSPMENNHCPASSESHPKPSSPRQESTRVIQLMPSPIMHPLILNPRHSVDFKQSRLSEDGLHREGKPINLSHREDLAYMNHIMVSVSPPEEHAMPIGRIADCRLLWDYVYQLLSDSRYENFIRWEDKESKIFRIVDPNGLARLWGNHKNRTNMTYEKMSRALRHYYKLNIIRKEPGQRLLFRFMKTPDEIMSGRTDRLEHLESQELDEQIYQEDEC
Chain of ELF4 (Q99607 whole entry): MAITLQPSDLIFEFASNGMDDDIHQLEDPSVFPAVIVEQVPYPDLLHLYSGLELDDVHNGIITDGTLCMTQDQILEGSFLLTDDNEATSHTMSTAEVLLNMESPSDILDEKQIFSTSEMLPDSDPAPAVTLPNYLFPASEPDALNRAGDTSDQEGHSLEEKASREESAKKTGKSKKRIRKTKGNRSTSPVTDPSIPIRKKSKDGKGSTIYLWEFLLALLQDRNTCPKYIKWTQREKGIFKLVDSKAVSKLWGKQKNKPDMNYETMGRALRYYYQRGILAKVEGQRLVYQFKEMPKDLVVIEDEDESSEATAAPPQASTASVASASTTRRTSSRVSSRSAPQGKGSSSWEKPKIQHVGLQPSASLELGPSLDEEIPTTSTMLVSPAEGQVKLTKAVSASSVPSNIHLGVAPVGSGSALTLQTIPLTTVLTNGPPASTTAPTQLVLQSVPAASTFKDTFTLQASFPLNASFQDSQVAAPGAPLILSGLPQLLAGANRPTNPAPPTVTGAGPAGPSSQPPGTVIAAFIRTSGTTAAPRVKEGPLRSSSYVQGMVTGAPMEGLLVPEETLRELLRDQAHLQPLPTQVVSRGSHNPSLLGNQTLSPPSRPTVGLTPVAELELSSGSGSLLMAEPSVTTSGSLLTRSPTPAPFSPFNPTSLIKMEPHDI
Chain of HSF1 (Q00613 whole entry): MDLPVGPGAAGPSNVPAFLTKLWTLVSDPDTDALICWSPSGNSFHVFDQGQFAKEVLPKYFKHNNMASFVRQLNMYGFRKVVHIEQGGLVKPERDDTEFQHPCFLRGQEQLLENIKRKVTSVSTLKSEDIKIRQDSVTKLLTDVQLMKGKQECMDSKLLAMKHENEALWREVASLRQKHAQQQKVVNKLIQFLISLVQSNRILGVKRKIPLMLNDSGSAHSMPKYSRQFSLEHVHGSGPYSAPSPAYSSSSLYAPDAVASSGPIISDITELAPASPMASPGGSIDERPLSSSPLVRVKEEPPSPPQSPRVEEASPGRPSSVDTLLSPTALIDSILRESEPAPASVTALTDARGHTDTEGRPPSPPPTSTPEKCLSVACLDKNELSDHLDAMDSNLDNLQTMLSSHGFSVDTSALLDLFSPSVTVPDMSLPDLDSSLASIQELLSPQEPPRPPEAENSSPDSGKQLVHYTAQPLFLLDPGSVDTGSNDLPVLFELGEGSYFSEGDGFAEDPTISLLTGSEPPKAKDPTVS
Chain of CRX (O43186 whole entry): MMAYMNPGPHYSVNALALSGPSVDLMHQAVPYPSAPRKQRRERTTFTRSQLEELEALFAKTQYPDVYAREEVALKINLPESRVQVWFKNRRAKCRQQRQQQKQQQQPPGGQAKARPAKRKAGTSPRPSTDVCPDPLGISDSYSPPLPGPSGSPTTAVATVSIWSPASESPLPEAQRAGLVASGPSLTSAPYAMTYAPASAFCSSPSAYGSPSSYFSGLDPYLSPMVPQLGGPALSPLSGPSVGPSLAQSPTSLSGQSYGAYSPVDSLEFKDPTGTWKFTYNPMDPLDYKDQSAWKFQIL

In the case of TTGGTA, the binding signal (FEV) is reported as 1.17 fold enrichment (6-mer frequency, TF over GST control), the binding signal (ETV5) is reported as 1.23 fold enrichment (6-mer frequency, TF over GST control) and the binding signal (HSF1) is reported as 1.16 fold enrichment (6-mer frequency, TF over GST control). The binding signal (SPIC) was 1.2 fold enrichment (6-mer frequency, TF over GST control), the binding signal (ELF4) was 1.25 fold enrichment (6-mer frequency, TF over GST control) and the binding signal (ELK4) was 1.34 fold enrichment (6-mer frequency, TF over GST control). The binding signal (ETV2) was 1 fold enrichment (6-mer frequency, TF over GST control), the binding signal (ELF3) was 1.25 fold enrichment (6-mer frequency, TF over GST control) and the binding signal (CRX) was 1.34 fold enrichment (6-mer frequency, TF over GST control). For the same sequence, the binding signal (ETV1) was 1.24 fold enrichment (6-mer frequency, TF over GST control), the binding signal (ERF) was 1.21 fold enrichment (6-mer frequency, TF over GST control) and the binding signal (ETV3L) was 1.32 fold enrichment (6-mer frequency, TF over GST control). For the same sequence, the binding signal (ETS2) was 1.23 fold enrichment (6-mer frequency, TF over GST control), the binding signal (SPDEF) was 1.23 fold enrichment (6-mer frequency, TF over GST control) and the binding signal (ETV7) was 1.23 fold enrichment (6-mer frequency, TF over GST control). The binding signal (ELF5) was 1.17 fold enrichment (6-mer frequency, TF over GST control), the binding signal (ETV3) was 1.18 fold enrichment (6-mer frequency, TF over GST control) and the binding signal (ETV6) was 1.19 fold enrichment (6-mer frequency, TF over GST control).
